# Measurements as given in PubChem BioAssay (NCI).
# This is part of a sample that, as a whole, favours compounds with a hit. Of some 83,000 tested, about 20% had one in any assay.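 Plates (96-well) were seeded with cells, treated with compound at one concentration, and incubated for 48 hours before percent growth was determined.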 Calls of active or inactive are those of the source. Rule for the calls: active = growth percent below 10; inactive = the rest.
# Tested on: MDA-MB-468 breast
# Experiment: NCI-60 one-dose screen, 48 h (100 = growth as untreated, 0 = no growth, -100 = all killed)
# Settings: 10 µM unless noted
row,Compound,growth
1,COc1ccc(-c2cc(C(=O)N=Nc3c(O)[nH]c4ccccc34)no2)cc1,106% (inactive)
2,CC(C)C[C@H]1C(=O)O[C@H](C(C)C)C(=O)N(C)[C@@H](C(C)C)C(=O)O[C@H](C(C)C)C(=O)N(C)[C@@H](C(C)C)C(=O)O[C@H](C(C)C)C(=O)N1C,-7.13% (active)
3,COc1ccc(-c2csc(NC(=O)Nc3nc(-c4ccc(OC)cc4)cs3)n2)cc1,47.3% (inactive)
4,O=C(N/N=C\c1c(O)ccc2ccccc12)C1CC1,11.8% (inactive)
5,COc1ccc2[nH]cc(/C=N/Nc3nc4ccccc4s3)c2c1,40.6% (inactive)
6,CCCCCCCCCCCCN1CCCC(C)C1 (configuration not stated),68.4% (inactive)
7,Cc1ccc(C(=O)N/N=C/c2cccc([N+](=O)[O-])c2)cn1,89.5% (inactive)
8,CC(C)CCC[C@@H](C)[C@H]1CC[C@H]2[C@@H]3CC=C4c5sc(Nc6cc(C(F)(F)F)cc(C(F)(F)F)c6)nc5CC[C@]4(C)[C@H]3CC[C@]12C,105% (inactive)
9,Nc1nc(Nc2ccccc2SSc2ccccc2Nc2nc(N)nc(-c3ccc4ccccc4c3)n2)nc(-c2ccc3ccccc3c2)n1,103% (inactive)
10,Oc1c(CN2CCN(c3ccccc3F)CC2)cc(Br)c2cccnc12,-43% (active)
11,CC(=O)N(O)CCCCCNC(=O)CCC(=O)N(O)CCCCCNC(=O)CCC(=O)N(O)CCCCCN(CCCCCCCCCC[P+](c1ccccc1)(c1ccccc1)c1ccccc1)CCCCCCCCCC[P+](c1ccccc1)(c1ccccc1)c1ccccc1,-42.6% (active)
12,NNc1ncnc2c1ncn2C1OC(CO)C(O)C1O (configuration not stated),58.8% (inactive)
